Data taken from PubChem BioAssay (Tox21).
Values joined by “and” are separate entries in the source; they are usually repeats but may differ in a detail not shown here. Equal entries are not always repeated. Results filed as inconclusive are left out. More than one record can exist for a structure, and the calls need not agree. Active and inactive are the calls of the source. Unless noted, calls follow the shape of the full dose curve.

Legend:
[1] = Nuclear factor erythroid 2-related factor 2/antioxidant responsive element (Nrf2/ARE) small molecule agonists: qHTS cell viability counter screen in human keratinocytes (AID 1919968; active = well fitted curve in the direction sought with a large enough effect in the repeat runs; an effect the other way counts as inactive or inconclusive; also: nearly all actives have a fitted effect of over 55% in size)
Procedure, shortened: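 Parallel cytotoxicity read: KeratinoSens HaCaT cells, compound treatment 23 h, viability by CellTiter-Fluor fluorescence 1 h post-reagent.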

[2] = Nuclear factor erythroid 2-related factor 2/antioxidant responsive element (Nrf2/ARE) small molecule agonists: luciferase reporter gene qHTS assay in human keratinocytes (AID 1919969); also: nearly all actives have a fitted effect of over 35% in size; also: potency is read from the fitted curve at half-maximal effect
[3] = biological target: Gonadotropin-releasing hormone receptor (Homo sapiens) (UniProt P30968); test: Human gonadotropin-releasing hormone receptor (GnRHR) small molecule agonists, calcium flux assay in GnRHR-HEK293 cells (AID 1920063); also: nearly all actives have a fitted effect of over 35% in size
Sequence of Gonadotropin-releasing hormone receptor (Homo sapiens) (P30968 whole entry, looked up): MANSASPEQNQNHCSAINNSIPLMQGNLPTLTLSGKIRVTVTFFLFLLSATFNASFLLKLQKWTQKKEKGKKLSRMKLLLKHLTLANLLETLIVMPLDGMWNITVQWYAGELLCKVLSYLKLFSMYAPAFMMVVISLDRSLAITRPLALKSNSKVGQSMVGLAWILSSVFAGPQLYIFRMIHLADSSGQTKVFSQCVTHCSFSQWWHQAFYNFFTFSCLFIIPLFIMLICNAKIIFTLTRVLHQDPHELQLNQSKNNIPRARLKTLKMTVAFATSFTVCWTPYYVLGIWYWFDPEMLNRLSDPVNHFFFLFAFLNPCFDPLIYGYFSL
Procedure, shortened: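 Calcium flux, agonist mode, human GnRHR stably integrated in HEK293; dye 1 h at 37 C before compound; Ex/Em=480/540 kinetic read, 3 min; 15 concentrations, triplicate.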

[4] = biological target: KiSS-1 receptor (Homo sapiens) (UniProt Q969F8); test: Human kisspeptin (KISS1R) small molecule agonists, calcium flux assay in KISS1R-HEK293 cells (AID 1920064; active = well fitted curve in the direction sought with a large enough effect in the repeat runs; an effect the other way counts as inactive or inconclusive)
Sequence of KiSS-1 receptor (Homo sapiens) (Q969F8 whole entry, looked up): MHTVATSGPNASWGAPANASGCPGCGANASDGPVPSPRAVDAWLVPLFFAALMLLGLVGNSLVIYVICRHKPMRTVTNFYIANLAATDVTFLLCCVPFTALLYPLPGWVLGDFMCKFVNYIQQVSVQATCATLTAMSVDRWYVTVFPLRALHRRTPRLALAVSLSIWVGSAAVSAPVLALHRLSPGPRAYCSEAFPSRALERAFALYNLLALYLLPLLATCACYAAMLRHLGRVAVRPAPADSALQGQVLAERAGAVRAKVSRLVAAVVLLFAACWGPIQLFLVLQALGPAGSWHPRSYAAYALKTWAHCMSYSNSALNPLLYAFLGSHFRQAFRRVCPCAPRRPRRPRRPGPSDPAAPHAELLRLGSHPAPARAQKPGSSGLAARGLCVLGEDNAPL
Procedure, shortened: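 Triplicate 15-concentration series were applied to dye-loaded human KISS1R HEK293 cells, and agonist-evoked calcium fluorescence was captured for 3 min.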

[5] = G protein-coupled receptor (GPCR) small molecule agonists, calcium flux assay: HEK293 wild type cell line counter screen (AID 1920065)
Procedure, shortened: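 Non-specific calcium responders were flagged by adding DMSO-dissolved compounds to dye-loaded cells and reading 480/540 nm fluorescence each second for 3 min; ATP served as positive control.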

[6] = p53 small molecule agonists, cell-based qHTS assay with human liver microsomes (AID 1963577); also: potency is read from the fitted curve at half-maximal effect
Procedure, shortened: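 p53RE-bla cells, 4,000/well, compound added after 5 h, with human liver microsomes 0.5 mg/mL and NADPH 0.5 mg/mL final; 16 h at 37 C, then LiveBLAzer 2 h RT, fluorescence.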

[7] = p53 small molecule agonists, cell-based qHTS assay with rat liver microsomes (AID 1963578)
Procedure, shortened: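 p53RE-bla cells, 4,000/well, pre-incubated 5 h, then given compounds plus rat liver microsomes (0.5 mg/mL final) and NADPH (0.5 mg/mL final). Incubation 16 h at 37 C; beta-lactamase reporter read by LiveBLAzer fluorescence after 2 h at room temperature.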

[8] = p53 small molecule agonists, cell-based qHTS assay with human liver microsomes: qHTS cell viability counter screen (AID 1963579); also: nearly all actives have a fitted effect of over 45% in size; also: potency is read from the fitted curve at half-maximal effect
Procedure, shortened: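 p53RE-bla cells, 4,000/well, dosed 5 hours after plating, with human liver microsomes (0.5 mg/mL final) plus NADPH (0.5 mg/mL final), 16 hours at 37 C. Viability read as CellTiter-Glo luminescence after 30 min at room temperature.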

[9] = p53 small molecule agonists, cell-based qHTS assay with rat liver microsomes: qHTS cell viability counter screen (AID 1963580); also: nearly all actives have a fitted effect of over 45% in size
Procedure, shortened: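 Luminescent ATP readout (CellTiter-Glo, 30 min at room temperature) reports viability of p53RE-bla HCT-116 cells after 16 h at 37 C with test compounds under metabolic activation by rat liver microsomes and NADPH at 0.5 mg/mL final each.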

[10] = p53 small molecule agonists, cell-based qHTS assay: qHTS cell viability counter screen (AID 1963581); also: nearly all actives have a fitted effect of over 45% in size
Procedure, shortened: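 Multiplexed with the reporter read, a CellTiter-Glo step (30 min, room temperature) gauges ATP-based viability of HCT-116 p53RE-bla cells after 16 h compound incubation at 37 C.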

[11] = p53 small molecule agonists, cell-based qHTS assay (AID 1963582; active = well fitted activation curve with a large enough effect in the signal ratio in the repeat runs, not every such curve was filed as active; the % refers to the signal ratio)
Procedure, shortened: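 Beta-lactamase reporter cells (p53RE-bla) treated with compounds for 16 h at 37 C; FRET substrate, 2 h, room temperature; fluorescence intensity.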

[12] = biological target: 5-hydroxytryptamine receptor 2A (Homo sapiens) (UniProt P28223); test: 5-hydroxytryptamine receptor 2A (HTR2A) small molecule antagonists, cell-based qHTS assay (AID 1963586); also: nearly all actives have a fitted effect of over 45% in size
Sequence of 5-hydroxytryptamine receptor 2A (Homo sapiens) (P28223 whole entry, looked up): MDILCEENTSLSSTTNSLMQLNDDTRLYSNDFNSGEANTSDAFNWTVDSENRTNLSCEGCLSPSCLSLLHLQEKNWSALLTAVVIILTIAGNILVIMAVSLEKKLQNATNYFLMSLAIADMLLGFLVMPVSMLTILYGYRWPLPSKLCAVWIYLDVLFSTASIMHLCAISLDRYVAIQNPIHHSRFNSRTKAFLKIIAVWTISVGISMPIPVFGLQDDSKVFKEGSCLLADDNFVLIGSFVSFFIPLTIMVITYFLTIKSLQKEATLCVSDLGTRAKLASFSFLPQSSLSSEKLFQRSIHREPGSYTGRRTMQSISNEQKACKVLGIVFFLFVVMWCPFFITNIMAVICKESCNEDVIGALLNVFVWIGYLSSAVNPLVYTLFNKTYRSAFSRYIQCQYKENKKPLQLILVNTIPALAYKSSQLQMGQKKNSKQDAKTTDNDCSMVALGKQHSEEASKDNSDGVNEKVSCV
Procedure, shortened: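 CHO cells stably expressing human HTR2A were plated for 18 h at 37 C, then loaded with calcium dye for 1 h. Compounds were preincubated 5 min at room temperature before DOI (4 nM solution) was added. Kinetic fluorescence was read for 3 min.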

[13] = biological target: 5-hydroxytryptamine receptor 2A (Homo sapiens) (UniProt P28223); test: 5-hydroxytryptamine receptor 2A (HTR2A) small molecule agonists, cell-based qHTS assay (AID 1963587); also: nearly all actives have a fitted effect of over 30% in size
Procedure, shortened: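 HTR2A-CHO cells, plated 18 h at 37 C/5% CO2, dye-loaded 1 h at 37 C; compounds in DMSO added by pin tool (agonist mode). Intracellular calcium flux read as kinetic fluorescence on FDSS over 2 min at 1 s intervals.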

[14] = cAMP Responsive Elements (CRE) small molecule agonists, cell-based qHTS assay (AID 1963590)
Procedure, shortened: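 Quantitative HTS for CRE agonists: HEK 293T CRE-bla cells, overnight plating, 3 h compound incubation at 37 C/5% CO2, then 2 h room-temperature LiveBLAzer B/G FRET substrate loading.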

[15] = cAMP Responsive Elements (CRE) small molecule antagonists, cell-based qHTS assay (AID 1963591; active = well fitted inhibition curve with a large enough effect in the signal ratio in the repeat runs, not every such curve was filed as active; the % refers to the signal ratio)
Procedure, shortened: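 Fluorescence intensity from cleaved LiveBLAzer B/G substrate (2 h, room temperature) quantified CRE-bla activity in HEK 293T cells exposed 3 h to compound with 0.25 uM final NKH477.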

[16] = biological target: Beta-2 adrenergic receptor (Homo sapiens) (UniProt P07550); test: Adrenergic beta2 receptor (ADRB2) small molecule antagonists, cell-based qHTS assay (AID 1963592); also: series mostly up to about 92 µM; nearly all actives have a fitted effect of over 50% in size
Sequence of Beta-2 adrenergic receptor (Homo sapiens) (P07550 whole entry, looked up): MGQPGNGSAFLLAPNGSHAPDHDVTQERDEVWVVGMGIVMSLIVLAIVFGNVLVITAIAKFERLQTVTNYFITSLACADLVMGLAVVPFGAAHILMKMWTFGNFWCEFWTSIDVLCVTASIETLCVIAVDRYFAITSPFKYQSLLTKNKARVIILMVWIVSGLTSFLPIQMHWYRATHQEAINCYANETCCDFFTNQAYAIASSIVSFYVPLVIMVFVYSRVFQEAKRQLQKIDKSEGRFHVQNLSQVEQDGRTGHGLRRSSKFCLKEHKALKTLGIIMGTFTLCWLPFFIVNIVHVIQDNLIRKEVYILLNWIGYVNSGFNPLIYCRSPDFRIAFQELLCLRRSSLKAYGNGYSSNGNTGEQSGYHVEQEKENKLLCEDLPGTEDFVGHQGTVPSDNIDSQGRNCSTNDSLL
Procedure, shortened: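 Assay format: CHO-ADRB2 cells, 18-20hr seeding at 37C/5% CO2, then compound plus 1nM isoproterenol agonist mix for 0.5hr RT. Homogeneous time-resolved fluorescence cAMP detection after 1hr, expressed as 665/615 nm ratio.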

[17] = biological target: Beta-2 adrenergic receptor (Homo sapiens) (UniProt P07550); test: Adrenergic beta2 receptor (ADRB2) small molecule agonists, cell-based qHTS assay (AID 1963593);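 also: CHO cells stably overexpressing human ADRB2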
Procedure, shortened: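 CHO cells stably over-expressing ADRB2 were plated overnight at 37C, then dosed with compounds plus a stimulation mix containing 100uM IBMX and 25uM Ro-20-1724 for 0.5hr at room temperature. cAMP was measured by HTRF competition, 1hr.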

[18] = biological target: D(2) dopamine receptor (Homo sapiens) (UniProt P14416); test: Dopamine D2 receptor (DRD2) small molecule agonists, cell-based qHTS assay (AID 1963594); also: nearly all actives have a fitted effect of over 35% in size
Sequence of D(2) dopamine receptor (Homo sapiens) (P14416 whole entry, looked up): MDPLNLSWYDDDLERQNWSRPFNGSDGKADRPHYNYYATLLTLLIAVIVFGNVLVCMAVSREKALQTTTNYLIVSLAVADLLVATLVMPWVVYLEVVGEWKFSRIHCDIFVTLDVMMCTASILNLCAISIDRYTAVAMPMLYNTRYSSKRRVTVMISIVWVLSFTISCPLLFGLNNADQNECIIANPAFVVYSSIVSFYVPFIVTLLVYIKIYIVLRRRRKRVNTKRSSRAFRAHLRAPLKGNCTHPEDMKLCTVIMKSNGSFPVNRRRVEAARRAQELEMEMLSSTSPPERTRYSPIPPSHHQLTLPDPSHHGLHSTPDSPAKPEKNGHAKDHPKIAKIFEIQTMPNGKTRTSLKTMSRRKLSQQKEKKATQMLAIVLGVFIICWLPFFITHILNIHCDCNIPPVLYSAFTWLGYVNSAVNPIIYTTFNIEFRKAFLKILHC
Procedure, shortened: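 HEK293 cells stably expressing DRD2 were cultured 24 h at 37 C, then given Ro20-1724 (0.1 mM final) and compounds for 10 min at room temperature. NKH477 (200nM) was then added for 30 min. cAMP was read by HTRF.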

[19] = biological target: D(2) dopamine receptor (Homo sapiens) (UniProt P14416); test: Dopamine D2 receptor (DRD2) small molecule antagonists, cell-based qHTS assay (AID 1963595; active = well fitted inhibition curve with a large enough effect in the signal ratio in the repeat runs, with a control signal flat; the % refers to the signal ratio)
Procedure, shortened: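 Antagonism was scored as restored cAMP in HEK293-DRD2 cells. These cells were stimulated with 200 nM NKH477 and 12 nM quinpirole for 30 min at room temperature, in the presence of 0.1 mM Ro20-1724.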

[20] = biological target: Muscarinic acetylcholine receptor M1 (Homo sapiens) (UniProt P11229); test: Cholinergic receptor muscarinic 1 (CHRM1) small molecule agonists, cell-based qHTS assay (AID 1963589); also: nearly all actives have a fitted effect of over 35% in size
Sequence of Muscarinic acetylcholine receptor M1 (Homo sapiens) (P11229 whole entry, looked up): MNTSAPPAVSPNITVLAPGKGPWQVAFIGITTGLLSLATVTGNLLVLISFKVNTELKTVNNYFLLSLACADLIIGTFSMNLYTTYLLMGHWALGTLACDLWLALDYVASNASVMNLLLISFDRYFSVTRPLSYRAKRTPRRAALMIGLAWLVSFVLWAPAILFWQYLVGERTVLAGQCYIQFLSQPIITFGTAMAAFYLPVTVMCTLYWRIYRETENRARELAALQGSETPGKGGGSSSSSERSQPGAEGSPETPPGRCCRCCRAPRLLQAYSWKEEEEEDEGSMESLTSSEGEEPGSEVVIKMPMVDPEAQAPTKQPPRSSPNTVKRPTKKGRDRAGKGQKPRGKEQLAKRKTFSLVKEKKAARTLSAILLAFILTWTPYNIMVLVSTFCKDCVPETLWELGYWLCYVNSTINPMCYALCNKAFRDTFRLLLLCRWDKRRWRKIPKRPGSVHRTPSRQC
Procedure, shortened: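 qHTS, 15-point titration, 3 independent runs: compounds pin-transferred onto dye-loaded CHRM1-CHO cells (human M1), calcium fluorescence followed every second to detect agonism.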

Measured: Potency

Cc1ccc(O)c(-n2nc3ccccc3n2)c1
50.9 µM (active) and inactive: [8]
active: [2] 60.6 µM and 27.3 µM and 5.96 µM
not listed: [20]
inactive: all other assays above

C=C(C)CNCC
not listed: [14]
inactive: all other assays above

CCCCCCCCC(=O)O
active: [6] 39.5 µM
not listed: [14]
inactive: all other assays above

CC(CCC(=O)O)(c1ccc(O)cc1)c1ccc(O)cc1
not listed: [15] | [17]
inactive: all other assays above

CCCCCCCCCCO
not listed: [15]
inactive: all other assays above

COc1ccc(CCC(C)=O)cc1
not listed: [20]
inactive: all other assays above

CCNc1ccccc1
not listed: [16] | [17]
inactive: all other assays above

CCOC(=O)C(C#N)=C(c1ccccc1)c1ccccc1
not listed: [15] | [17] | [19]
inactive: all other assays above

C=Cc1cccc(C)c1
not listed: [14]
inactive: all other assays above

O=C=Nc1ccc(Cc2ccc(N=C=O)cc2)cc1
not listed: [14] | [17]
inactive: all other assays above

c1ccc2[nH]cnc2c1
not listed: [15] | [18]
inactive: all other assays above

COc1ccc(OC)cc1
not listed: [15]
inactive: all other assays above

CCCCOC(=O)CCCCCCCCC(=O)OCCCC
not listed: [14] | [17]
inactive: all other assays above

Cc1ccc(C(C)C)cc1
not listed: [14] | [15] | [16]
inactive: all other assays above

Nc1nc2ccccc2[nH]1
not listed: [15] | [17] | [18]
inactive: all other assays above

Cc1cccc(C(=O)O)c1
not listed: [14] | [15] | [17]
inactive: all other assays above
